According to PubChem BioAssay (NCATS):
Results filed as inconclusive are left out. Active and inactive are the calls of the source. Unless noted, calls follow the shape of the dose curve; as a rule, active = well fitted curve in the direction sought with a large enough effect; inconclusive = small, poorly fitted or top-dose-only effect, or another doubt; inactive = no such curve, though single readings can be large; an effect the other way counts as inactive or inconclusive.

Assays:
[1] = target: ATP-dependent 6-phosphofructokinase (Trypanosoma brucei brucei) (UniProt O15648); assay: qHTS Assay to Find Inhibitors of T. brucei phosphofructokinase: hit validation (AID 492961);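 also: luminescence reports ADP formed as PFK phosphorylates fructose-6-phosphate with ATP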
ATP-dependent 6-phosphofructokinase (Trypanosoma brucei brucei), sequence (O15648 whole entry, looked up): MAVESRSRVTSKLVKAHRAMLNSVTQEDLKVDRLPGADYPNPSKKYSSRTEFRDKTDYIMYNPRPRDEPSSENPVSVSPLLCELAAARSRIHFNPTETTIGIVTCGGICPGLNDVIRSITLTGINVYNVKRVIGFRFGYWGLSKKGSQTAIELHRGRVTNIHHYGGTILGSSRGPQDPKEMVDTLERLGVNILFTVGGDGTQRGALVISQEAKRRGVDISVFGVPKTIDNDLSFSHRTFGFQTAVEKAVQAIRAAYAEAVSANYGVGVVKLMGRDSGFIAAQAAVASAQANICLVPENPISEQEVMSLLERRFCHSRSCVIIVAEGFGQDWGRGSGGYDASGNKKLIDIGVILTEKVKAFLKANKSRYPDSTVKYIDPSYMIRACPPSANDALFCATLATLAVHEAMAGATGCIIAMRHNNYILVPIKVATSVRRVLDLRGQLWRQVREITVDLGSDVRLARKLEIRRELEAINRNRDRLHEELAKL
Summary of the method: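 Reaction: 0.1 M triethanolamine pH 8.0, 5 mM MgCl2, F6P 0.5 mM, ATP 0.1 mM, PFK 1.25 nM, 45 min RT. Read-out: ADP-Glo luminescence. Analysis: concentration-response fits, classed by r2 and efficacy.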

[2] = target: Ubiquitin carboxyl-terminal hydrolase 1 (Homo sapiens) (UniProt O94782); assay: Inhibitors of USP1/UAF1: Pilot qHTS (AID 504865);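 also: rhodamine fluorescence freed from ubiquitin-rhodamine substrate followed over time; top concentration of the series differs between compounds; nearly all actives have a fitted effect of over 35% in size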
Ubiquitin carboxyl-terminal hydrolase 1 (Homo sapiens), sequence (O94782 whole entry, looked up): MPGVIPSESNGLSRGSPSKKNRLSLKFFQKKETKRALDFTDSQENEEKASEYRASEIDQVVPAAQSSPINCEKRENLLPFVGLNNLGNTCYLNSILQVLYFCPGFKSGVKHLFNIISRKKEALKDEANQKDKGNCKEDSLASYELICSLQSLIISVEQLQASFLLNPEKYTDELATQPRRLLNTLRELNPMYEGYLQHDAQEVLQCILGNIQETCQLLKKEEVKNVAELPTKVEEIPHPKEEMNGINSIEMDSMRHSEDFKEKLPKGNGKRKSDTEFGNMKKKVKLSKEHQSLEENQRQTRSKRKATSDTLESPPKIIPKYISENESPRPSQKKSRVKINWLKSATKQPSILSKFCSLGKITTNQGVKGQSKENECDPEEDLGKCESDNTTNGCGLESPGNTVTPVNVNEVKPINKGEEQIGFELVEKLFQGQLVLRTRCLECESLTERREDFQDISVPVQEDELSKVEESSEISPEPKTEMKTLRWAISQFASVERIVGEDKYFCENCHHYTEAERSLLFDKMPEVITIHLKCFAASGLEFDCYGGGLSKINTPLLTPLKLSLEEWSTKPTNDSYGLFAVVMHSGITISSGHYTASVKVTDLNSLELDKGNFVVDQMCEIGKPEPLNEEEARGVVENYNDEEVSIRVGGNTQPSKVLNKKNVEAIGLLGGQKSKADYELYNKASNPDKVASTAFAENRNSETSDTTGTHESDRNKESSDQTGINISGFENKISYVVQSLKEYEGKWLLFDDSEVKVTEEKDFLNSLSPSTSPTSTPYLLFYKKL
Summary of the method: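 Deubiquitinase activity followed as kinetic rhodamine fluorescence release from 150 nM Ub-Rho. 1 nM USP1/UAF1 with compound, after 15 min room-temperature preincubation, in HEPES pH 7.8 buffer containing TCEP, EDTA, BSA and Tween-20.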

[3] = target: Luciferin 4-monooxygenase (Photinus pyralis) (UniProt P08659); assay: Biochemical firefly luciferase enzyme assay for NPC (AID 624030);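 also: purified P. pyralis luciferase at 10 nM with luciferin and ATP substrate; nearly all actives have a fitted effect of over 70% in size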
Luciferin 4-monooxygenase (Photinus pyralis), sequence (P08659 whole entry, looked up): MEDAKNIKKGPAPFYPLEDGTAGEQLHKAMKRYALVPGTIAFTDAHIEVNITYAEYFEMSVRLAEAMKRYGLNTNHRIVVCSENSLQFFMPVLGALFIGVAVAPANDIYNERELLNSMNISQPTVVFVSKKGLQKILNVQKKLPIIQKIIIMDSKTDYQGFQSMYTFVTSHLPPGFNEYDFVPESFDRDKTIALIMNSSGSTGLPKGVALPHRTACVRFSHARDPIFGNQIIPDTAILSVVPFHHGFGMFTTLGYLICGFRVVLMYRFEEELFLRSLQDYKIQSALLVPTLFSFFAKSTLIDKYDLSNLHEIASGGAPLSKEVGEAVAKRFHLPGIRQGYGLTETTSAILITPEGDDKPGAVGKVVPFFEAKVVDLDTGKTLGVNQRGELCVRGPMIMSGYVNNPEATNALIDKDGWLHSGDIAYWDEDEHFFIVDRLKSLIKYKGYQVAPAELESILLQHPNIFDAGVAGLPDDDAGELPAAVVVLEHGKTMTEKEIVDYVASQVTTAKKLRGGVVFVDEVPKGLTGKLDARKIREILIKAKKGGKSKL
Summary of the method: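 Counter-screen for direct inhibition of the luciferase enzyme by approved-drug library compounds, run at 10 nM enzyme in 50 mM Tris acetate (final). Luminescence was read within 5 min of enzyme-buffer addition and normalized to PTC124 versus DMSO (0%).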

[4] = S16 Schwann cell viability assay (CellTiter-Glo assay) (AID 624031); also: potency is read from the fitted curve at half-maximal effect; nearly all actives have a fitted effect of over 70% in size
Summary of the method: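 Rat S16 Schwann cells without reporter constructs received compound or DMSO for 24 h at 37 °C under 5% CO2. Cellular ATP was then quantified by CellTiter-Glo luminescence, with vehicle wells defined as 0% activity and cell-free wells as reference.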

[5] = S16 Schwann cell PMP22 intronic element firefly luciferase assay (AID 624032); also: potency is read from the fitted curve at half-maximal effect; nearly all actives have a fitted effect of over 30% in size
Summary of the method: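 Rat S16 Schwann cells stably carrying a PMP22 intronic element-driven Fluc reporter were seeded overnight, then exposed to compounds for 24 h at 37 °C. Luminescence was normalized to PTC124 (positive control) and DMSO (0% activity).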

[6] = S16 Schwann cell PMP22 intronic element beta-lactamase assay (AID 624044; calls by dose curve; also: potency is read from the fitted curve at half-maximal effect; nearly all actives have a fitted effect of over 15% in size); conditions: S16 rat Schwann cells, PMP22 element beta-lactamase FRET, 24 h; ratio activity, negative = inhibition: at 38.3 µM (top of the series) unless noted
Summary of the method: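 Beta-lactamase reporter under a PMP22 intronic regulatory element in stable S16 rat Schwann cells; 24 h compound exposure. 460 nm blue signal normalized between DMSO (0%) and potassium clavulanate, with 535 nm FRET tracking viability; curves classed by r2 and response.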

[7] = Primary qHTS for Huh7 cytotoxicity: counterscreen for inhibitors of MERS-S pseudotyped particle cell entry (AID 1479147; calls by dose curve); conditions: outcome: dose series up to 57.1 µM unless noted
[8] = Primary qHTS for inhibitors of MERS-S pseudo-typed particle cell entry (AID 1479149; calls by dose curve; also: nearly all actives have a fitted effect of over 60% in size); conditions: outcome: dose series up to 57.1 µM unless noted
[9] = Primary qHTS for Vero E6 cytotoxicity: counterscreen for inhibitors of SARS-S pseudo-typed particle cell entry (AID 1479150; calls by dose curve); conditions: outcome: dose series up to 57.1 µM unless noted
[10] = Cytotoxicity counterscreen for inhibitors of SARS-CoV-2 cell entry (AID 1645845; calls by dose curve; also: nearly all actives have a fitted effect of over 50% in size); conditions: outcome: dose series up to 57.1 µM unless noted
Summary of the method: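 After a 15 min room-temperature ATPLite 1step step, luminescence reflected ATP remaining in HEK293-ACE2 cells exposed to compound for 1 h plus 48 h at 37 C, with percent activity set by cell and no-cell controls.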

[11] = Primary qHTS to identify inhibitors of SARS-CoV-2 cell entry (AID 1645846; calls by dose curve; also: nearly all actives have a fitted effect of over 45% in size); conditions: SARS-CoV-2 pseudovirus cell entry assay, luminescence; activity change, negative = inhibition: at 57.1 µM (top of the series) unless noted
Summary of the method: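 Entry measured by luciferase signal 48 h after adding SARS-CoV-2-S pseudotyped MLV particles to HEK293-ACE2 cells preincubated 1 h with compounds. Normalisation: bald particles and spike particles.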

[12] = target: Glutathione peroxidase 1 (Homo sapiens) (UniProt P07203); assay: Primary qHTS Assay for Inhibitors of Recombinant Selenoprotein Glutathione Peroxidase 1 (GPX1) (AID 1845191); also: nearly all actives have a fitted effect of over 65% in size
Glutathione peroxidase 1 (Homo sapiens), sequence (P07203 whole entry, looked up): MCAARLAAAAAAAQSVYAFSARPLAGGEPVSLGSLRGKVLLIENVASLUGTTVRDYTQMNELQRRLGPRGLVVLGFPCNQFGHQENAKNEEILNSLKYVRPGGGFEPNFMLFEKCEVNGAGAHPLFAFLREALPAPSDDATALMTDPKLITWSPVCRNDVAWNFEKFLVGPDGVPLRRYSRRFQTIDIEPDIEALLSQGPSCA
Summary of the method: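 GPX1 10 nM, GR 100 nM, GSH 1 mM, NADPH 0.5 mM, CHP 0.5 mM (final). 30-min cpd preincubation, RT. Ex340/Em450 read t=0, t=15 min.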

[13] = target: Phospholipid hydroperoxide glutathione peroxidase GPX4 (Homo sapiens) (UniProt P36969); assay: Primary qHTS Assay for Inhibitors of Recombinant Selenoprotein Glutathione Peroxidase 4 (GPX4) (AID 1845192); also: nearly all actives have a fitted effect of over 65% in size
Phospholipid hydroperoxide glutathione peroxidase GPX4 (Homo sapiens), sequence (P36969 whole entry, looked up): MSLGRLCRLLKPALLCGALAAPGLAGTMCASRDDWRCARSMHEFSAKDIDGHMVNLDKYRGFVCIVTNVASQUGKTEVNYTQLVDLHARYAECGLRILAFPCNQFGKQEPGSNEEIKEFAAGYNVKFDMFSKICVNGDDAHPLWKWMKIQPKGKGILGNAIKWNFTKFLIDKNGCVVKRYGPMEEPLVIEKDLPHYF
Summary of the method: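 qHTS, GR-coupled: GPX4 200 nM + cpd 30 min RT → GSH 1 mM, NADPH 0.5 mM, GR 100 nM → CHP 0.5 mM start; fluor 340/450 at t0 and t15 min; no-enzyme wells as control.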

[14] = qHTS profiling for inhibitors of Plasmodium falciparum proliferation (AID 504749); also: potency is read from the fitted curve at half-maximal effect; nearly all actives have a fitted effect of over 60% in size; conditions: P. falciparum in erythrocytes, SYBR Green DNA, 72 h
Summary of the method: (§1)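 Fluorescence of SYBR Green-bound parasite DNA, read at 485/535 nm, served as the growth measure. Infected erythrocytes were cultured with compound 72 h; artemisinin (0.29 uM) and DMSO wells defined the normalization range.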

[15] = system: 3D7; assay: as above; conditions: P. falciparum in erythrocytes, SYBR Green DNA, 72 h; series mostly up to 28.7 µM
Summary of the method: as §1

[16] = system: 7G8; assay: as above; conditions: P. falciparum in erythrocytes, SYBR Green DNA, 72 h; series mostly up to 12.8 µM
Summary of the method: as §1

[17] = system: AA1029; assay: as above; conditions: P. falciparum in erythrocytes, SYBR Green DNA, 72 h; series mostly up to 28.7 µM
Summary of the method: as §1

[18] = system: AS120; assay: as above; conditions: P. falciparum in erythrocytes, SYBR Green DNA, 72 h; series mostly up to 28.7 µM
Summary of the method: as §1

[19] = system: ATS189; assay: as above; conditions: P. falciparum in erythrocytes, SYBR Green DNA, 72 h; series mostly up to 28.7 µM
Summary of the method: as §1

[20] = system: ATS95; assay: as above; conditions: P. falciparum in erythrocytes, SYBR Green DNA, 72 h; series mostly up to 28.7 µM
Summary of the method: as §1

[21] = system: C2A; assay: as above; conditions: P. falciparum in erythrocytes, SYBR Green DNA, 72 h; series mostly up to 28.7 µM
Summary of the method: as §1

[22] = system: CP185; assay: as above; conditions: P. falciparum in erythrocytes, SYBR Green DNA, 72 h; series mostly up to 28.7 µM
Summary of the method: as §1

[23] = system: CP191; assay: as above; conditions: P. falciparum in erythrocytes, SYBR Green DNA, 72 h; series mostly up to 28.7 µM
Summary of the method: as §1

[24] = system: CP192; assay: as above; conditions: P. falciparum in erythrocytes, SYBR Green DNA, 72 h; series mostly up to 28.7 µM
Summary of the method: as §1

[25] = system: CP194; assay: as above; conditions: P. falciparum in erythrocytes, SYBR Green DNA, 72 h; series mostly up to 28.7 µM
Summary of the method: as §1

[26] = system: CP201; assay: as above; conditions: P. falciparum in erythrocytes, SYBR Green DNA, 72 h; series mostly up to 28.7 µM
Summary of the method: as §1

[27] = system: CP203; assay: as above; conditions: P. falciparum in erythrocytes, SYBR Green DNA, 72 h; series mostly up to 28.7 µM
Summary of the method: as §1

[28] = system: CP211; assay: as above; conditions: P. falciparum in erythrocytes, SYBR Green DNA, 72 h; series mostly up to 28.7 µM
Summary of the method: as §1

[29] = system: CP215; assay: as above; conditions: P. falciparum in erythrocytes, SYBR Green DNA, 72 h; series mostly up to 28.7 µM
Summary of the method: as §1

[30] = system: CP217; assay: as above; conditions: P. falciparum in erythrocytes, SYBR Green DNA, 72 h; series mostly up to 28.7 µM
Summary of the method: as §1

[31] = system: CP237; assay: as above; conditions: P. falciparum in erythrocytes, SYBR Green DNA, 72 h; series mostly up to 28.7 µM
Summary of the method: as §1

[32] = system: CP238; assay: as above; conditions: P. falciparum in erythrocytes, SYBR Green DNA, 72 h; series mostly up to 28.7 µM
Summary of the method: as §1

[33] = system: CP247; assay: as above; conditions: P. falciparum in erythrocytes, SYBR Green DNA, 72 h; series mostly up to 28.7 µM
Summary of the method: as §1

[34] = system: CP250; assay: as above; conditions: P. falciparum in erythrocytes, SYBR Green DNA, 72 h; series mostly up to 12.8 µM
Summary of the method: as §1

CO[C@@H](COC(N)=O)C1=C(N2CC2)C(=O)C(C)=C(N2CC2)C1=O
inactive: Potency [1] | Potency [2] | Potency [3] | Potency [7] | Potency [8] | Potency [9] | Potency [10] | Potency [12] | Potency [13]
active: Potency [4] 32.2 µM | Potency [5] 36.1 µM | Potency [6] 0.354 µM | Potency ([14]; parasite line A) 0.891 µM | Potency ([14]; parasite line B) 1.41 µM | Potency [15] 1.26 µM | Potency [16] 1.26 µM | Potency [17] 1.41 µM | Potency [18] 0.891 µM | Potency [19] 2.82 µM | Potency [20] 1.41 µM | Potency [21] 0.794 µM | Potency [22] 0.794 µM | Potency [23] 0.708 µM | Potency [24] 1.69 µM | Potency [25] 1.69 µM | Potency [26] 3.38 µM | Potency [27] 1.51 µM | Potency [28] 0.675 µM | Potency [29] 1.9 µM | Potency [30] 3.16 µM | Potency [31] 1.26 µM | Potency [32] 1.41 µM | Potency [33] 0.708 µM | Potency [34] 1.41 µM
-18.1%: activity change, negative = inhibition [11]
